This is a sample that favours compounds with a hit; in the whole collection about 0.83% have one here.
SRC1 inh – inhibitors of human steroid receptor coactivator 1 (SRC1) | Q15788 | HEK293 GAL4-SRC1 luciferase reporter, luminescence | inhibition, % at 3.6 µM | 0.12% of 360,000 active | AID 588354;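 active = inhibition above the campaign mean plus 3 SD, with each screening campaign given its own cutoff, cut at about 60% in these data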;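 also: 0% = DMSO treated cells and 100% = gossypol at 36 µM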
LRH-1 inv ag – NR5A2 inverse agonism in reporter assay; O00482; HEK293T StAR-luciferase reporter, LRH-1 transfected, 24 h; inhibition, % at 3.6 µM; 0.13% of 360,000 active; AID 602396;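 active = inhibition above the mean inhibition of all tested compounds plus 3 SD, cut at about 73% in these data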;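 also: 0% = DMSO wells and 100% = reporter-only cells lacking LRH-1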
Gli-Sufu antag – antagonists of Gli-Sufu signaling; 0.74% of 340,000 active; inhibition, % at 5 µM; AID 588413; Sufu-KO-LIGHT fibroblasts, Gli luciferase reporter luminescence;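 active = inhibition above about 55%, limit read from the data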;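 also: 0% = DMSO-treated cells and 100% = wells with medium but no cells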
NCOA2 inhibitor – human SRC2 (NCOA2) inhibition; Q15596; HEK293 GAL4-SRC2 luciferase reporter, luminescence; inhibition, % at 9 µM; 0.17% of 370,000 active; AID 651957;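 active = inhibition above the mean inhibition of all tested compounds plus 3 SD, set per campaign, cut at about 52% in these data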;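 also: 0% = DMSO treated cells and 100% = cells given Gossypol at 36 µM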
SRC3 inh – human NCOA3 inhibition. Q9Y6Q9. HEK293 GAL4-SRC3 luciferase reporter, luminescence. inhibition, % at 3.6 µM. 0.17% of 360,000 active. AID 588352;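 active = inhibition above a per-campaign cutoff, the mean of all compounds plus 3 SD, cut at about 60% in these data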;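 also: 0% = DMSO-treated cells and 100% = gossypol-treated cells at 36 µM; higher means less SRC3-driven luciferase light from the GAL4 reporter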
Gli-Sufu confirm – Gli-SUFU antagonism confirmation, single concentration; 40% of 2,500 active; inhibition, % at 5 µM; shares compounds with Gli-Sufu antag; Sufu-KO-LIGHT cells, Gli luciferase reporter, luminescence;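 active = mean inhibition at 5 µM reaching about 45%, limit read from the data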;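 also: plate controls were DMSO-treated cells for no effect and wells lacking cells for full effect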
Gli cytotox – cytotoxicity counter-screen for Gli-SUFU antagonists. 32% of 2,500 active. shares compounds with Gli-Sufu antag. Sufu-KO-LIGHT cells cytotoxicity, ATP luminescence. cytotoxicity, % at 5 µM;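 active = mean cytotoxicity at 5 µM above about 25%, limit read from the data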;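 also: cells exposed to compound overnight for roughly 16 to 18 hours; plate controls were DMSO wells with cells for no effect and medium without cells for full effect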
Wnt3a counter – inhibits Wnt3a reporter, counter-screen for Gli-SUFU antagonists; shares compounds with Gli-Sufu antag; Wnt-LIGHT cells, Wnt3a-driven luciferase reporter, luminescence; inhibition, % at 6.25 µM; 20% of 2,500 active;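 active = mean inhibition above about 25%, limit read from the data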
An asterisk follows results filed as active; . = no result shown.

SMILES | SRC1 inh | LRH-1 inv ag | Gli-Sufu antag | NCOA2 inhibitor | SRC3 inh | Gli-Sufu confirm | Gli cytotox | Wnt3a counter
COc1ccc(C(C(=O)N(C)C2CCCC2)N(Cc2ccc(F)cc2)C(=O)c2csc3ccc(Cl)cc23)cc1OC (stereo not drawn) | . | . | . | 6 | . | . | . | .
CCCCN(CC)CCCNC(=O)c1cc2c(-c3ccc(OC)c(OC)c3)nn(C)c2s1 | -6 | -15 | 56* | -38 | -12 | 17 | 11 | -14
CC(C)(C)c1ccc(-c2nnc(SCC(=O)c3ccc([N+](=O)[O-])cc3)n2-c2ccc(Cl)cc2)cc1 | . | . | . | -4 | . | . | . | .
Cc1cc(/C=N/n2cnnc2)c(C)n1-c1ccc(OCc2ccccc2F)cc1 | -49 | -70 | 60* | -10 | -18 | 68* | 27* | 27*
COc1ccc(CNC(=S)OC2CCC23CCC(c2ccccc2)CC3)cc1 (stereo not drawn) | . | . | . | -6 | . | . | . | .
COc1ccc(S[C@]2(C(=O)NCc3ccccc3)CC(=O)N[C@@H]2c2ccc(OC)cc2)cc1 | . | . | . | -3 | . | . | . | .
CCNC(=O)Nc1cc(S(=O)(=O)Nc2ccc(OC)cc2)ccc1N1CCOCC1 | 21 | 22 | 61* | . | 22 | 61* | 46* | 24
Cc1[nH]c(C)c(S(=O)(=O)NCc2ccccc2Cl)c1C(=O)N1CCCC1 | 6 | -1 | 58* | -6 | 10 | 15 | 7 | -2
CC(C)C[C@H]1COc2cccc(F)c2S(=O)(=O)N1Cc1cn(Cc2ccc(Cl)cc2)nn1 | . | . | . | -5 | . | . | . | .
COCCCNC(=O)C[C@H]1C[C@@]2(C(=O)OC)C(=C[C@H](C(C)C)O[C@@H]2C2CC2)N(CCc2ccc(OC)c(OC)c2)C1=O | . | . | . | 7 | . | . | . | .
COc1ccc(S[C@]2(C(=O)N3CCOCC3)CC(=O)N(c3ccc(OC)cc3)[C@@H]2c2ccc(OC)cc2)cc1 | . | . | . | -42 | . | . | . | .
CCOC(=O)Cn1cc(CN2CCS(=O)(=O)N(Cc3ccc(F)cc3)C(C(=O)OC)C2)nn1 (stereo not drawn) | . | . | . | -3 | . | . | . | .
O=C(c1ccc([N+](=O)[O-])cc1)N(Cc1ccc(Cl)cc1Cl)N1C(=O)CCCC1=O | -8 | -23 | 23 | -2 | -2 | . | . | .
Cc1ccccc1C1=NC(C(F)(F)F)(C(F)(F)F)c2c(n(C)c(=O)n(C)c2=O)N1 | 6 | 11 | 6 | 12 | 15 | . | . | .
Cc1cc(N2CC(C)OC(C)C2)nc(C(C)C)n1 (stereo not drawn) | 0 | 8 | 52 | -9 | 1 | 16 | 19 | 5
CCn1c2ccccc2c2cc(NC(=O)c3cc(OC)cc(OC)c3)ccc21 | 16 | 31 | 59* | 20 | 19 | 62* | 55* | -10
COc1cccc(NC(=S)/C(=C(\[O-])c2cc(C)n(-c3ccccc3F)c2C)[n+]2ccc(N(C)C)cc2)c1 | -6 | -5 | 60* | 25 | 16 | 57* | 33* | 18
O=C(NCCCN1CCOCC1)c1ccccc1 | 6 | -4 | 61* | -8 | 6 | 29 | 13 | 3
CCOC(=O)COc1ccc(C(C)c2ccc(NC(=O)OC(C)(C)C)cc2)cc1 (stereo not drawn) | . | . | . | 0 | . | . | . | .
COc1ccc2ccccc2c1/C=N/NC(=O)c1cccc(Br)c1 | 7 | 4 | -10 | -4 | 2 | . | . | .
N#CCC[C@H]1CC[C@]2(CCCN(C(=O)c3ccno3)C2)O1 | . | . | . | 7 | . | . | . | .
O=C(O)CSCC(=O)Nc1ccc(C2CCCCC2)cc1 | 76* | 80* | 38 | 91* | 74* | . | . | .
O=C(N[C@@H]1C/C=C\C[C@@H](CC(=O)N(CCO)Cc2ccccc2)C(=O)NCCOC1=O)OCC1c2ccccc2-c2ccccc21 | -2 | -6 | 52 | . | 3 | 48* | 22 | -30
Cc1cc(C)nc(SCC(=O)Nc2ccnc3ccccc23)n1 | 27 | 35 | 64* | 27 | 34 | 67* | 14 | 41*
Cc1ccc(/C=N/Nc2cc(C)nc(N3CCOCC3)n2)cc1 | -18 | -1 | 1 | -10 | 7 | . | . | .
SMILES | SRC1 inh | LRH-1 inv ag | Gli-Sufu antag | NCOA2 inhibitor | SRC3 inh | Gli-Sufu confirm | Gli cytotox | Wnt3a counter
Cc1ccc(NS(=O)(=O)c2ccc(-c3ccc(=O)[nH]n3)o2)cc1Cl | 5 | 28 | 54 | 5 | 5 | 9 | -4 | 5
COc1cccc(-c2cc(C(F)(F)F)n3nc(N)nc3n2)c1 | 1 | 4 | 78* | -19 | 14 | 29 | 12 | -15
C=CCOc1nc2c(c(=O)n(C)c(=O)n2C)n1Cc1ccc(Cl)cc1 | -22 | -19 | 72* | -11 | 18 | 61* | 27* | 23
COC(=O)c1cc(C(=O)N2CCN(c3cccc(C)c3C)CC2)cc([N+](=O)[O-])c1 | 14 | 18 | 23 | -6 | -2 | . | . | .
Brc1ccc(-c2csc(N3CCOCC3)n2)cc1 | -96 | -135 | -81 | -46 | -79 | . | . | .
Cc1cccc(NS(=O)(=O)c2ccc(C)c(NS(=O)(=O)c3cccs3)c2)c1 | -22 | 4 | 96* | -15 | -2 | 14 | 12 | -11
COc1ccc(C)cc1NC(=O)CSc1nnc(-c2n[nH]c3c2CCC3)n1N | . | . | . | -10 | . | . | . | .
Cc1cccc(CCNC(=O)c2ccc(Sc3ccccc3Cl)c([N+](=O)[O-])c2)c1 | . | . | . | 14 | . | . | . | .
O=C(c1ccc(N2CCCC2=O)cc1)N1CCOCC1 | 6 | -30 | -3 | -1 | -12 | . | . | .
O=C(CCc1ccccc1)N[C@H]1[C@@H](OC(=O)c2cnccn2)CCC[C@@]12C(=O)N(Cc1ccccc1)c1ccccc12 | . | . | . | -12 | . | . | . | .
c1ccc2cc(Cn3ccc4ccc(-c5ccc6cc[nH]c6c5)cc43)ccc2c1 | . | . | . | -11 | . | . | . | .
Cc1ccc(O)c(NC(=O)C2=CC(c3cccs3)=NS(=O)(=O)N2C)c1 | -7 | 8 | 94* | 4 | -3 | 16 | -4 | 3
COc1cc(NC(=O)Cc2nn(C)c(=O)c3ccccc23)cc(OC)c1 | -5 | 20 | 24 | 3 | 23 | . | . | .
COc1ccc(C(=O)N/C(=C\c2cn(C)c3ccccc23)C(=O)NCCN2CCOCC2)cc1OC | -14 | -3 | 40 | -20 | 13 | . | . | .
CCOC(=O)[C@]12CCCCC/C=C\1N(Cc1ccc(OC)cc1)C(=O)[C@H]2CC(=O)NCCCOC | . | . | . | -21 | . | . | . | .
Cc1cc(C(=O)NC2CCCc3c2cnn3-c2ccc(C(C)(C)C)cc2)nn1C (stereo not drawn) | 2 | 20 | 58* | 12 | 32 | . | . | .
